Compound activity as filed in PubChem BioAssay.
Shown are actives, neighbours in structure and some others; about 1.8% of the full set was active somewhere.
TrxR1 substrate: qHTS Assay for Substrates of Mammalian Selenoprotein Thioredoxin Reductase 1 (TrxR1): qHTS; Thioredoxin reductase 1, cytoplasmic (Rattus norvegicus), O89049; purified TrxR1 substrate turnover, NADPH consumption readout; Potency, µM (series often up to 114 µM), for inactives: top-dose activity change, negative = substrate turnover; hit rate 0.01% among 390,000; AID 588456, 2011; also: % is scaled to controls: 0 for no effect and ±100 for the full control effect; nearly all actives have a fitted effect of over 50% in size
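Rat TrxR1, dispensed at 90 nM, was prereduced with 400 uM NADPH (final) for 5 min at ~22 deg C, then incubated with compound 15 min before 400 uM selenite. A first-read NADPH fluorescence drop versus no-compound background flagged substrates.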
Vif-A3F inh: qHTS for Inhibitors of Vif-A3F Interactions: qHTS | HeLa A3F-eYFP + Vif (tagged APOBEC3F with the HIV-1 protein that degrades it), YFP fluorescence increase | Potency, µM (doses to about 46.1 µM), for the others: top-dose activity, negative = active | hit rate 0.2% among 390,000; also: % of control where 0% means no effect; nearly all actives have a fitted effect of over 65% in size
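HeLa cells stably expressing A3F-eYFP plus Vif, plated and incubated overnight at 37 deg C, then exposed to compounds overnight at 37 deg C. Blocked degradation read as raised yellow fluorescence (Ex 488/Em 500-530).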
TrxR1 inh: qHTS Assay for Inhibitors of Mammalian Selenoprotein Thioredoxin Reductase 1 (TrxR1): qHTS; Thioredoxin reductase 1, cytoplasmic (Rattus norvegicus), O89049; recombinant rTrxR1, NADPH fluorescence consumption, selenite substrate; Potency, µM (highest dose often 114 µM), for the others: top-dose activity change, negative = inhibition, most hits filed as inhibitors; hit rate 1% among 390,000; also: % is scaled to controls: 0 for no effect and ±100 for the full control effect; nearly all actives have a fitted effect of over 65% in size
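Rat TrxR1 (90 nM in the dispensed reagent) was pre-reduced with 400 uM NADPH for 5 min at room temperature, then incubated with compound for 15 min. After 400 uM selenite was added, NADPH fluorescence (Ex 340/Em 450 nm) was followed for 8 min.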
VDR inhibitor: Inhibitors of the vitamin D receptor (VDR): qHTS; Vitamin D3 receptor (Homo sapiens), P11473; VDR-SRC2-3 peptide fluorescence polarization, 2 h; Potency, µM, without a hit: max response, negative = inhibition, usual class: inhibitors; hit rate 0.93% among 400,000; AID 504847, 2011; also: % is scaled to controls: 0 for no effect and ±100 for the full control effect
Target sequence (P11473 whole entry, looked up): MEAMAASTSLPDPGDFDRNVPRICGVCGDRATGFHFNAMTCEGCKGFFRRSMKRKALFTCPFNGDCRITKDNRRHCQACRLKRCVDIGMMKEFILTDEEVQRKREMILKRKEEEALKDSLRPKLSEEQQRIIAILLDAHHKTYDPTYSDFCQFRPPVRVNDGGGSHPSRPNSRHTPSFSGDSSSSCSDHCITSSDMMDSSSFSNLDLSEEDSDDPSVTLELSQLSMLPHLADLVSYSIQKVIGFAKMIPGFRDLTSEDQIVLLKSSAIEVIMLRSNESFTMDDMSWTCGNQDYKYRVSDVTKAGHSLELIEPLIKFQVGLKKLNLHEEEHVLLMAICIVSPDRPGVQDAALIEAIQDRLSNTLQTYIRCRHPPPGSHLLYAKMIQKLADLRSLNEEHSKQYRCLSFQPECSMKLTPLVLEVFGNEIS
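The screen uses fluorescence polarization to detect compounds that interfere with recruitment of the SRC2-3 coactivator peptide to VDR; plates are read after 2 h at room temperature.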
Vif-A3G inh: qHTS for Inhibitors of Vif-A3G Interactions: qHTS; DNA dC->dU-editing enzyme APOBEC-3G (Homo sapiens), Q9HC16; HeLa A3G-eYFP + Vif (tagged APOBEC3G with the HIV-1 protein that degrades it), YFP fluorescence, overnight; Potency, µM (doses to about 46.1 µM), without a hit: top-dose activity, negative = active, usual class: inhibitors; hit rate 0.076% among 410,000; AID 602310, 2012; also: % is scaled to controls: 0 for no effect and ±100 for the full control effect; nearly all actives have a fitted effect of over 60% in size
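Read-out is eYFP fluorescence (Ex 488/Em 500-530) from Vif-expressing HeLa A3G-eYFP cells; more signal means A3G escaped Vif-mediated degradation. Cells plated overnight, compound pinned in, incubated overnight at 37 deg C.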
* marks the source's active call; other numbers are inactive results; ? = inconclusive; · = not tested or not shown; ! = a repeat was not active; [ ] = dose if it differs, or a comment. Calls follow the shape of the dose curve; as a rule, active = well fitted curve in the direction sought with a large enough effect; inconclusive = small, poorly fitted or top-dose-only effect, or another doubt; inactive = no such curve, though single readings can be large; an effect the other way counts as inactive or inconclusive. Potency is read from the fitted curve at half-maximal effect.

SMILES	TrxR1 substrate	Vif-A3F inh	TrxR1 inh	VDR inhibitor	Vif-A3G inh
CCc1cccc(NC(=O)CCN2C(=O)c3ccccc3Sc3ncccc32)c1	-1%	-1%	18µM*	11%	-3%
CCN(CC)CCN(C(=O)CCS(=O)(=O)c1ccccc1)c1nc2cc(C)cc(C)c2s1	12%	2%	14µM*	-20%	-6%
Cc1ccc(S(=O)(=O)CS(=O)(=O)c2ccc(C)cc2)cc1	-1%[11.4 µM]	-1%	-18%[11.4 µM]	-18%	2%
Cc1cc(C)c2nc(SCC(=O)N3CC(=O)Nc4ccccc43)c(C#N)cc2c1	12%[57.1 µM]	?	16%[57.1 µM]	-18%	?
O=C(/C=C/c1cccnc1)c1ccccc1O	-4%[2.29 µM]	-6%	-4%[2.29 µM]	?	-2%
CN(C)CCC(=O)c1ccc2c(c1)OCO2	9%	5%	0.32µM*	79µM*	-11%
COC(=O)C1=C(C(=O)OC)C(C(=O)OC)C(C(=O)OC)C(C(=O)OC)(C(=O)OC)C(C(=O)OC)=C1C(=O)OC (centres undefined)	10%[57.1 µM]	14%	?	40µM*	-7%
Clc1ccc2c(Cl)cc[n+](CCC3CCCCC3)c2c1	-7%	·	-24%	·	-5%
CCOC(=O)c1nn(-c2ccc(C)cc2)c(=O)c2c(N)scc12	-16%	0%	4%	13µM*	-4%
NC(=O)c1ccc(NC(=O)COC(=O)/C=C/c2ccc(Br)o2)cc1	-5%	2%	45µM*	2%	1%
COc1ccc(NC(=O)Nc2sc3nc4n(c(=O)c3c2C)CCC(C)CC4)cc1OC (centres undefined)	4%	1%	25%	0%	-8%
COCCc1ccc(OC[C@H](O)CNC(C)C)cc1	·	·	·	1%	·
CCOc1ccc(-c2nnc(SCC(=O)NCc3ccc(Cl)cc3)o2)cc1	-2%	-5%	50µM*	-1%	1%
CCOC(=O)NC(N(O)c1cccc(Cl)c1)C(Cl)(Cl)Cl (centres undefined)	-4%	-3%	-8%	32µM*	-10%
CCCOc1ccc(N2C(=O)CC(N(CCC)C(=O)CCC(=O)O)C2=O)cc1 (centres undefined)	12%[57.1 µM]	-12%	14%	1%	-3%
CC[C@H](C)[C@H](NC(=O)[C@H](Cc1ccc(O)cc1)NC(=O)[C@H](CCCNC(=N)N)NC(=O)[C@H](CCCNC(=N)N)NC(=O)[C@H](CC(C)C)NC(=O)[C@H](CCC(N)=O)NC(=O)[C@@H](NC(=O)[C@H](CCC(=O)O)NC(=O)[C@H](Cc1ccc(O)cc1)NC(=O)[C@H](CCC(N)=O)NC(=O)[C@H](C)NC(=O)[C@H](CCCNC(=N)N)NC(=O)[C@H](CCC(N)=O)NC(=O)[C@H](CCC(=O)O)NC(=O)[C@H](Cc1cnc[nH]1)NC(=O)[C@@H](NC(=O)[C@H](C)NC(=O)[C@H](Cc1ccc(O)cc1)NC(=O)[C@H](CC(=O)O)NC(=O)CNC(=O)[C@@H]1CCCN1C(=O)[C@H](Cc1ccc(O)cc1)NC(=O)[C@H](CCSC)NC(=O)[C@@H]1CCCN1C(=O)[C@H](CCC(=O)O)NC(=O)[C@H](CC(C)C)NC(=O)[C@@H]1CCCN1C(=O)[C@H](C)N)[C@@H](C)O)[C@@H](C)O)C(=O)N[C@@H](CC(N)=O)C(=O)N[C@H](C(=O)N[C@@H](CC(C)C)C(=O)N[C@H](C(=O)N[C@@H](CCCNC(=N)N)C(=O)N1CCC[C@H]1C(=O)N[C@@H](CCCNC(=N)N)C(=O)N[C@@H](Cc1ccc(O)cc1)C(N)=O)[C@@H](C)O)[C@@H](C)O	·	·	·	7%	·
O=C(NC(=S)Nc1ccccn1)c1cncc(Br)c1	-2%	2%	-19%	-4%	0%
O=C1C=C(NCc2ccccc2)c2ccccc2C1=O	16µM*	1%	?	2µM*	?
O=C(/C=C/c1ccc(-c2ccccc2)o1)c1ccccc1	-4%	3%	?	-19%	-24%
COC(=O)c1[nH]c2c(c1C(=O)OC)CCc1ccccc1-2	222%	8.9µM*	8%[57.1 µM]	2%	-10%
CC1=C(/C=C/C(C)=C/C=C/C(C)=C\C(=O)O)C(C)(C)CCC1	3%[57.1 µM]	0%	35µM*	50µM*!	-2%
CCOC(=O)c1c(NC(=O)c2ccccc2)sc2c1CCc1ccccc1-2	18%	?	15%	71µM*	-8%
COc1cc(/C=C2\C=Cc3ccccc32)ccc1N(C)C	-2%	·	-23%	·	-3%
COc1ccc(N2C(=O)c3ccccc3C2=O)cc1	2%[57.1 µM]	7%	28%[57.1 µM]	-13%	2%
COc1ccccc1C(=O)OCC(=O)Nc1ccc(N2CCCCC2)cc1	6%	·	19%	·	1%
SMILES	TrxR1 substrate	Vif-A3F inh	TrxR1 inh	VDR inhibitor	Vif-A3G inh
CCOc1ccc(NC(=O)CSc2nnc3c(n2)[nH]c2ccc(S(=O)(=O)N(C)C)cc23)cc1	3%	·	-3%	31%	·
O=C(CN(CC1CCCO1)C(=O)CNS(=O)(=O)c1ccc(Cl)cc1)NCc1ccc(F)cc1 (centres undefined)	11%[0.0914 µM]	-1%	10%[57.1 µM]	-2%	-1%
N#Cc1cc([N+](=O)[O-])c(-n2nnc3ccccc32)c([N+](=O)[O-])c1	-2%	-17%	16µM*	?	0%
Cc1ccc(C(=O)CCNc2ccc(Br)cc2)o1	-2%[57.1 µM]	-3%	-33%	?	0%
c1cc2c3c(c1)CCCN3CCC2	5%	·	9%	·	1%
O=C(O)c1ccc(-c2ccccc2C(F)(F)F)s1	·	·	·	126µM*	·
COc1cccc(-c2nc(S(=O)(=O)c3ccc(C)cc3)c(N3CCCCCC3)o2)c1	1%	1%	26%	-22%	1%
Clc1ccc(N=c2ssnc2Cl)cc1	-3%	3%	-17%	25µM*	-6%
[O-]/[N+](=C\c1ccncc1)c1ccccc1	-13%	3%	-32%	79µM*	3%
COc1cccc(/C=c2\sc3nc(-c4cccs4)nn3c2=O)c1OC	-5%	-6%	-25%	-14%	0%
CCN(CCCNC(=O)CN1N=C(c2ccc(OC)cc2)CCC1=O)c1cccc(C)c1	-6%[57.1 µM]	0%	0%[57.1 µM]	15%	4%
O=C1c2ccccc2C(=O)c2c(/C=C/N3CCCCC3)ccnc21	-7%	22µM*	-12%	-7%	?
COC(=O)N1C(=O)[C@@](Cc2ccccc2)(c2ccccc2)N1C(=O)OC	13%[57.1 µM]	-1%	?	?	?
Cc1ccc(NCC(=O)c2ccccc2)cc1Cl	-4%	-3%	7%	-6%	-6%
NCCS	?	-6%	179%[57.1 µM]	22µM*	0%
C[C@@H]1[C@H](c2ccccc2)OCCS(=O)(=O)N1Cc1ccccc1Br	1%	·	28%	·	-1%
O=C(COC(=O)/C=C/c1ccco1)NCc1ccc(Cl)cc1	-3%	1%	79µM*	-10%	-1%
O=C(C[n+]1cccc(Br)c1)c1ccc(I)cc1	-1%	·	-11%	·	-1%
COc1ccc(C2=NO[C@@H]3C(=O)N(c4ccc(C)cc4C)C(=O)[C@H]23)cc1OC	13%	7%	22µM*	-11%	1%
COc1ccc(C(=O)C(C)[n+]2ccc(C)c3ccccc32)cc1[N+](=O)[O-] (centres undefined)	-10%	?	-9%	5%	5.6µM*
COc1ccc(C(=O)N/C(=C\c2ccco2)C(=O)OCc2ccco2)cc1	-22%[57.1 µM]	0%	-80%	3%	3%
C=CCNc1oc(-c2cccc(F)c2)nc1C#N	-1%	?	7.1µM*	-4%	-6%
